# Most compounds without a hit are left out; they make up all but 3.2% or so of the library.
# DENV2 CPE = inhibitors of DENV2 cytopathic effect; 350,000 tested, 1.7% active; CPE inhibition, % at 9.99 µM; DENV2-infected cells, cytopathic effect rescue, plate reader; in the data active = CPE inhibition above about 20%, passing the limit was not always enough; inconclusive = no clear call, values can overlap the other calls; tested in BHK-21 cells;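 also: 0% = median of neutral control wells and 100% = median of positive control wells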
# ERAP1 inh = inhibitors of human ERAP1 aminopeptidase; AID 652197; Q9NZ08; 340,000 tested, 0.15% active; inhibition, % at 10.7 µM; recombinant ERAP1, Leu-AMC fluorescence, 60 min;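 active = mean replicate inhibition of at least 30%, or all replicates individually reaching that 30% level; inactive = mean below 30% and not every replicate reaching it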;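 also: 0% = neutral control wells and 100% = L-leucinethiol positive control wells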
# Target sequence (Q9NZ08 whole entry, looked up): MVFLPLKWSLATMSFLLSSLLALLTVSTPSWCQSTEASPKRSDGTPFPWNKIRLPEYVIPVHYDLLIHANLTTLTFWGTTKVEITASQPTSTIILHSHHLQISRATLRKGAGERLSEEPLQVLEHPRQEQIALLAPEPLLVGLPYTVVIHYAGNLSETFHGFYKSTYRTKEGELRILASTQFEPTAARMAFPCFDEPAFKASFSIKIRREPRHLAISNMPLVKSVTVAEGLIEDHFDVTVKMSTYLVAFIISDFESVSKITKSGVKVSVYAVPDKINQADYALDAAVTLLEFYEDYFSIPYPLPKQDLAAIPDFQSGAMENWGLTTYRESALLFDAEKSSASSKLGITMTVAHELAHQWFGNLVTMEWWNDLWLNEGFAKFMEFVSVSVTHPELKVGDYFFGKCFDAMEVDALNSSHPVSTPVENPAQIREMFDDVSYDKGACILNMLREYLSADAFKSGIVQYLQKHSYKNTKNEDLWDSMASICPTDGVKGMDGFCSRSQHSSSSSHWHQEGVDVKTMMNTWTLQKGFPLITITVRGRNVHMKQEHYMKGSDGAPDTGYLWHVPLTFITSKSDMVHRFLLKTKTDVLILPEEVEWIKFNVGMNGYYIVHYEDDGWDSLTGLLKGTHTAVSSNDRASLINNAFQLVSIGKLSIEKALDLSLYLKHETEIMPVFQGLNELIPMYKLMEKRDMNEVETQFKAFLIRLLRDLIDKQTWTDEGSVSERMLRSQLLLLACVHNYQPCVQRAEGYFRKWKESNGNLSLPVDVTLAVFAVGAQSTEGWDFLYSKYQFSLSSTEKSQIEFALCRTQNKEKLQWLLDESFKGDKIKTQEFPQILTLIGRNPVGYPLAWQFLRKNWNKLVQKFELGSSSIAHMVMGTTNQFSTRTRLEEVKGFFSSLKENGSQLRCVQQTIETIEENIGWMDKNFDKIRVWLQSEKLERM
# CaV13 FRET inh = Primary screen for inhibitors of IQ motif and Ca2+-dependent inactivation inhibitor domain binding in CACNA1D, Förster resonance energy transfer in living cells, … | AID 743397 | inhibition, % at 12.3 µM | 340,000 tested, 0.098% active | HEK cells, CFP/YFP FRET ICDI-IQ, plate reader, 10 min; percent FRET-ratio fall versus neutral wells;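 active = mean replicate inhibition of at least 30% and at least 1% of replicates passing that level; inconclusive = only one of the two criteria is met; inactive = neither criterion is met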;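 also: 0% = median of the neutral control wells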
# rRNA inh HTS = inhibits bacterial ribosomal RNA function over humanized ribosomes. E. coli WT GFP vs humanized-ribosome RFP mutants, fluorescence, 24 h; hits give low values; DMSO median 0, no signal -100. GFP signal change (wild-type ribosome), % (concentration not given with the values). 350,000 tested, 1.6% active;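 active = significant combined selectivity score with lowered wild-type GFP, culture density cut under 30%, mutant RFP and density less affected; inactive = any of these conditions unmet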
# INS-1E GSIS act = primary screen for activators of insulin secretion dependent on glucose, INS-1E cells, GLuc reporter luminescence; INS-1E GLuc reporter insulin secretion, 2-3 h; activation, % at 16.6 µM; 370,000 tested, 0.61% active; AID 743287;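 active = lowest replicate activation of at least 40%, so every replicate reaches that level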;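 also: 0% = median of neutral control wells and 100% = median of IBMX positive control wells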
# PGC1a acetyl inh = modulators of PGC1a acetylation | inhibition, % at 15.6 µM | 350,000 tested, 0.17% active | U2OS PGC1a acetylation, AlphaScreen anti-acetyl-lysine; with virally co-expressed GCN5 acetyltransferase;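 active = every replicate shows inhibition of at least 40%; inconclusive = mean inhibition at least 40% but some replicate below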;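 also: 0% = neutral control wells and 100% = positive control wells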
# * marks the source's active call; other numbers are inactive results; ? = inconclusive; nt = not tested or not shown; ! = not confirmed by another sample.
SMILES,DENV2 CPE,ERAP1 inh,CaV13 FRET inh,rRNA inh HTS,INS-1E GSIS act,PGC1a acetyl inh
Cc1ccc(/C=C2/SC(=Nc3ccc(F)cc3)NC2=O)s1,-2.5,81.5*,-18.8,7.3,19.0,3.8
Cc1cc(C)c2nc(NNC(=O)c3ccc(S(=O)(=O)N4CCCCC4)cc3)sc2c1,-6.0,0.3,2.3,-11.7*,nt,nt
COCCNc1nc(NCCOc2ccccc2Cl)c2sccc2n1,-1.6,-1.8,-5.6,-60.8,-21.8,7.6
CSc1ccccc1NC(=O)Nc1ccc(F)c(Cl)c1,nt,nt,-9.4,nt,-29.4,nt
O=C(C[C@@H]1CC[C@H](NC(=O)c2ccc3c(c2)OCO3)[C@@H](CO)O1)NCc1ccc(F)cc1,31.6*!,0.6,-7.2,-0.6,10.7,-11.5
CN(CCO)S(=O)(=O)c1ccc2c(c1)C(=NO)c1cc(S(=O)(=O)N(C)CCO)ccc1-2,1.6,0.4,-4.7,-27.1*,5.9,-14.3
COc1ccc2[nH]c3c(=O)n(CCCCC(=O)NCCN4CCCC4)c(=S)[nH]c3c2c1,0.2,5.5,-6.1,-28.9*,-0.9,-4.8
C[C@H](CO)N1C[C@H](C)[C@H](CN(C)CC2CC2)Oc2c(cccc2N(C)C)C1=O,43.8*,4.0,nt,-0.7,8.7,3.1
CC1(NC(=O)c2ccccc2)CCN(CCc2cccs2)C1=O (stereo unspecified),-17.2,0.7,-10.1,4.6,0.9,1.8
CCc1ccc(NS(=O)(=O)c2ccc(C)c(C(=O)N3CCOCC3)c2)cc1,-2.5,83.4*,-2.8,21.2,-0.2,nt
COc1ccc(-c2nc(-c3ccccn3)ncc2S(C)(=O)=O)cc1,13.2,3.9,-2.1,12.1,9.9,nt
CC(C)CN(C(=O)C1CCCCC1)C1CCS(=O)(=O)C1 (stereo unspecified),-1.0,3.3,-5.6,5.3,41.3*,nt
CN(C)S(=O)(=O)c1ccccc1C#N,0.5,-1.1,-7.0,9.8,16.1,-11.3
COc1ccc(-c2nc(N=Nc3ccc(O)cc3)n[nH]2)cc1,-21.8,3.0,-1.9,-27.0*,-10.4,2.4
Nc1nc(SCc2ccccc2)c2ncn(C3OC(CO)C(O)C3O)c2n1 (stereo unspecified),-3.0,2.0,-5.3,-6.1,11.8,-7.5
C[C@H](CO)N1C[C@H](C)[C@H](CN(C)C(=O)Nc2ccccc2)Oc2c(NS(=O)(=O)c3cccs3)cccc2C1=O,nt,nt,nt,-4.2,2.9,8.6
CO[C@H]1CN(C)C(=O)c2cc(NC(=O)NC(C)C)ccc2OC[C@@H](C)N(Cc2ccccn2)C[C@H]1C,-3.0,-3.1,nt,0.8,9.2,4.1
C[C@@H]1CN([C@@H](C)CO)S(=O)(=O)c2ccc(C#Cc3ccccc3)cc2O[C@H]1CN(C)S(C)(=O)=O,26.5*,-2.9,nt,-5.7,-29.7,6.9
C[C@H]1CN([C@@H](C)CO)C(=O)CCCn2nncc2CO[C@H]1CN(C)S(=O)(=O)c1ccc(Oc2ccccc2)cc1,29.6*!,-1.5,-7.7,-25.7,-24.8,36.8
CCN1[C@H](C(=O)Nc2ccccc2)[C@@H](CO)[C@@H]2Cn3c(ccc(-c4ccc(F)cc4)c3=O)[C@@H]21,10.9,3.4,nt,-4.5,-7.6,nt
O=C(C[C@H]1C/C=C\CC[C@H](Cc2ccc(F)cc2)C(=O)O[C@@H](c2ccccc2)CNC1=O)N[C@@H](CO)Cc1ccccc1,nt,4.1,-5.1,12.9,nt,nt
CCS(=O)(=O)N1CCCCN2[C@H](C1)[C@@H](c1ccc(C#CC(C)(C)O)cc1)[C@@H]2CO,1.5,3.5,nt,3.2,21.5,7.7
CCn1c(SCC(=O)NCc2ccccc2)nnc1C(CO)NC(=O)c1ccccc1 (stereo unspecified),5.4,32.4*,-5.3,7.3,3.2,nt
O=C(NCCO)N1c2ccccc2Sc2ccccc21,-0.5,4.0,-20.5,3.2,nt,nt
COc1ccc(-c2cnc3c(c2)C(=O)N([C@H](C)CO)C[C@@H](C)[C@H](CN(C)C(=O)C2CC2)O3)cc1,nt,nt,nt,-0.9,6.9,nt
COc1ccc2c3c([nH]c2c1)[C@@H](CO)N(C(=O)Nc1ccc(F)cc1)CC31CN(Cc2ccc(F)cc2)C1,31.8*,0.3,nt,-59.9,-19.2,nt
CN(Cc1ccco1)C(=O)Cn1ncc2c([nH]c3ccccc32)c1=O,20.0,3.1,-7.2,-1.0,-2.2,-8.1
